A short description of experiment [1]: qHTS assay for small molecule agonists of the p53 signaling pathway - cell viability (AID 651633; calls by dose curve;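 further: p53RE-bla HCT reporter cells with a stable beta-lactamase p53 reporter; series mostly up to about 83 µM; nearly all actives have a fitted effect of over 30% in size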). The gist of the method:
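p53RE-bla cells, seeded at 4,000 per well and rested 5 h at 37 C/5% CO2, received compounds in DMSO for 16 h at 37 C. CellTiter-Glo was then added, and luminescence was read after 30 min at room temperature to gauge cytotoxicity.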

A short description of experiment [2]: qHTS assay to test for compound auto fluorescence at 590 nm (red) in HepG2 cells (AID 720674). In a few lines: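 Rose Bengal sodium served as the red fluorophore standard. HepG2 monolayers (overnight attachment, MEM with 10% FBS) were exposed to test compounds for 1 hr at 37 C and read at Ex 540/Em 590 nm.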
Experiment [3] is described as follows: qHTS assay to test for compound auto fluorescence at 460 nm (blue) in HEK293 cells (AID 720678). In a few lines: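 Blue read-out at excitation 405 nm and emission 460 nm follows overnight compound exposure of HEK293 cells at 37C in 5% CO2. Activity is given as auto fluorescence equivalency to triamterene.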
A general note: qHTS replaces the single test concentration by a dilution series.

Experiment [4] can be described thus: qHTS assay to test for compound auto fluorescence at 590 nm (red) in HEK293 cells (AID 720679). In a few lines: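 Red channel, Ex/Em 540/590nm; signal expressed as equivalency to Rose Bengal sodium. HEK293, 2,000 cells/well, 10% dialyzed FBS; 23 nL compound pinned after 4-5 hr attachment; overnight 37C/5% CO2 before reading.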
A short description of experiment [5]: qHTS assay to test for compound auto fluorescence at 460 nm (blue) in HepG2 cells (AID 720687). The gist of the method:
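Cells (2,000/well in MEM with 10% FBS) attached overnight at 37 C, then were exposed to compound or DMSO for 1 hr at 37 C, 5% CO2. Fluorescence read at Ex/Em 405/460 nm, expressed as triamterene-equivalent signal.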

Experiment [6] addresses Glucocorticoid receptor (Homo sapiens) (UniProt P04150). The experiment is described as follows: qHTS assay to identify small molecule agonists of the glucocorticoid receptor (GR) signaling pathway (AID 720691; active means well fitted activation curve with a large enough effect in the signal ratio in the repeat runs, not every such curve was filed as active; inconclusive means weak or mixed curves, or effect the other way; inactive means no such curve, though single readings can be large or run the other way; the % refers to the signal ratio). In a few lines: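 A HeLa cervical cancer line expressing GR and a glucocorticoid response element-driven beta-lactamase gene is treated with compounds for 18 h; LiveBLAzer B/G FRET substrate is then applied and fluorescence read.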

For experiment [7] the target is unchanged. The experiment is described as follows: qHTS assay to identify small molecule antagonists of the glucocorticoid receptor (GR) signaling pathway (AID 720692; active means well fitted inhibition curve with a large enough effect in the signal ratio in the repeat runs, not every such curve was filed as active; inconclusive means weak or mixed curves, or effect the other way; inactive means no such curve, though single readings can be large or run the other way; the % refers to the signal ratio; further: potency means the concentration at half of the fitted maximal effect). In a few lines: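 GRE-bla HeLa line, dex-stimulated (5 nM final). Compound exposure 18 h, 37 C. Beta-lactamase FRET read after 2 h RT substrate.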
Experiment [8] is described as follows: qHTS assay to identify small molecule antagonists of the glucocorticoid receptor (GR) signaling pathway - cell viability counter screen (AID 720693). Further: nearly all actives have a fitted effect of over 55% in size.
Experiment [9] in a line: qHTS assay for identifying genotoxic compounds that show differential cytotoxicity against isogenic chicken DT40 cell lines with known DNA damage response pathways - wild type cell line (AID 743012). Further: nearly all actives have a fitted effect of over 60% in size. Further: potency means the concentration at half of the fitted maximal effect. In a few lines: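 300 wt DT40 cells/well; cpd (DMSO) pintool-transferred after ~0.5 h at 37 C/5% CO2; 40 h incubation; CellTiter-Glo added, 30 min RT; luminescence read.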
Experiment [10] is described as follows: qHTS assay for identifying genotoxic compounds that show differential cytotoxicity against isogenic chicken DT40 cell lines with known DNA damage response pathways - Rev3 mutant cell line (AID 743014). Further: nearly all actives have a fitted effect of over 55% in size. Further: potency means the concentration at half of the fitted maximal effect.
Experiment [11] can be described thus: qHTS assay for identifying genotoxic compounds that show differential cytotoxicity against isogenic chicken DT40 cell lines with known DNA damage response pathways - Rad54/Ku70 mutant cell line (AID 743015). Further: nearly all actives have a fitted effect of over 60% in size. Further: potency means the concentration at half of the fitted maximal effect.
Experiment [12] can be described thus: qHTS assay to identify small molecule antagonists of the androgen receptor (AR) signaling pathway - cell viability counter screen (AID 743033; further: nearly all actives have a fitted effect of over 45% in size).
Experiment [13] addresses Estrogen receptor (Homo sapiens) (UniProt P03372). Description: qHTS assay to identify small molecule agonists of the estrogen receptor alpha (ER-alpha) signaling pathway (AID 743075; calls by dose curve;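 further: HEK293 GripTite cells with ER-alpha and UAS-driven beta-lactamase reporter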; further: potency means the concentration at half of the fitted maximal effect).
Experiment [14] shares this target. The experiment is described as follows: qHTS assay to identify small molecule agonists of the estrogen receptor alpha (ER-alpha) signaling pathway using the BG1 cell line (AID 743079). Further: nearly all actives have a fitted effect of over 20% in size. Further: potency means the concentration at half of the fitted maximal effect.
Experiment [15] addresses Peroxisome proliferator-activated receptor gamma (Homo sapiens) (UniProt P37231). Description: qHTS assay to identify small molecule agonists of the peroxisome proliferator-activated receptor gamma (PPARg) signaling pathway (AID 743094; active means well fitted activation curve with a large enough effect in the signal ratio in the repeat runs, not every such curve was filed as active; inconclusive means weak or mixed curves, or effect the other way; inactive means no such curve, though single readings can be large or run the other way; the % refers to the signal ratio). In a few lines:
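Cell-based bla reporter, HEK293H background, PPARg-driven UAS. Pre-incubation 5 h, 37C, 5% CO2. Compound 17 h, 37C. Substrate 1 h RT; fluorescence.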

Experiment [16] concerns the target Nuclear receptor subfamily 1 group I member 2 (Homo sapiens) (UniProt O75469). Description: CYP3A4 induction through human pregnane X receptor (PXR) by small molecules, qHTS assay (AID 1346984). Further: nearly all actives have a fitted effect of over 40% in size. In a few lines: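 Human PXR activation is tracked via CYP3A4 promoter-luciferase in DPX-2 (HepG2) cells. Compounds treat cells for 24hr at 37C, and luminescence is read after One-Glo.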

Experiment [17] in a line: qHTS assay for small molecules that induce genotoxicity in human embryonic kidney cells expressing luciferase-tagged ATAD5 (AID 651632). Further: nearly all actives have a fitted effect of over 15% in size. In a few lines:
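Test compounds were delivered by pin tool onto HEK293T reporter cells (2,000/well) expressing ATAD5 fused to luciferase. After 16 hr at 37C, 5% CO2, Amplite was added for 30 min at room temperature and luminescence was measured.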

A short description of experiment [18]: qHTS assay to identify small molecule antagonists of the thyroid receptor (TR) signaling pathway - cell viability counter screen (AID 743064). Further: nearly all actives have a fitted effect of over 50% in size. The gist of the method: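 Rat GH3 pituitary tumor cells stably expressing two TR response elements driving luciferase were plated, rested 4 h, then dosed with library compounds and T3 (1 nM final). After 23.5 h at 37 °C, CellTiter-Fluor was added for 30 min and fluorescence recorded.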

In experiment [19] the target is Nuclear receptor subfamily 1 group I member 2 (Homo sapiens) (UniProt O75469). The experiment is described as follows: Human pregnane X receptor (PXR) activation by small molecules, qHTS assay (AID 1346985). Further: nearly all actives have a fitted effect of over 40% in size. Further: potency means the concentration at half of the fitted maximal effect. The gist of the method:
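DPX-2 cells (HepG2 co-transfected with a PXR response element and a CYP3A4-promoter luciferase construct) were seeded at 2,000 per well, rested 5 hr at 37C, then exposed to DMSO-dissolved compounds for 24 hr. Activation was read as luciferase luminescence.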

Experiment [20] can be described thus: qHTS assay to identify small molecule antagonists of the thyroid receptor (TR) signaling pathway (AID 743065). Further: series mostly up to about 70 µM; nearly all actives have a fitted effect of over 55% in size. In a few lines: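 GH3.TRE-Luc rat pituitary cells carrying two TR response elements driving luciferase were plated for 4 h, given compound plus 1 nM T3 (final), and incubated 23.5 h at 37 C. ONE-Glo luminescence measured reporter inhibition; CellTiter-Fluor fluorescence tracked cytotoxicity.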

Activity calls are given as the source filed them. Unless noted, the call rests on the fitted dose curve; in most records, active means well fitted curve in the direction sought with a large enough effect in the repeat runs; inconclusive means weak or mixed curves; inactive means no such curve, though single readings can be large; an effect the other way counts as inactive or inconclusive.

Sequence of Estrogen receptor (Homo sapiens) (P03372 whole entry, looked up): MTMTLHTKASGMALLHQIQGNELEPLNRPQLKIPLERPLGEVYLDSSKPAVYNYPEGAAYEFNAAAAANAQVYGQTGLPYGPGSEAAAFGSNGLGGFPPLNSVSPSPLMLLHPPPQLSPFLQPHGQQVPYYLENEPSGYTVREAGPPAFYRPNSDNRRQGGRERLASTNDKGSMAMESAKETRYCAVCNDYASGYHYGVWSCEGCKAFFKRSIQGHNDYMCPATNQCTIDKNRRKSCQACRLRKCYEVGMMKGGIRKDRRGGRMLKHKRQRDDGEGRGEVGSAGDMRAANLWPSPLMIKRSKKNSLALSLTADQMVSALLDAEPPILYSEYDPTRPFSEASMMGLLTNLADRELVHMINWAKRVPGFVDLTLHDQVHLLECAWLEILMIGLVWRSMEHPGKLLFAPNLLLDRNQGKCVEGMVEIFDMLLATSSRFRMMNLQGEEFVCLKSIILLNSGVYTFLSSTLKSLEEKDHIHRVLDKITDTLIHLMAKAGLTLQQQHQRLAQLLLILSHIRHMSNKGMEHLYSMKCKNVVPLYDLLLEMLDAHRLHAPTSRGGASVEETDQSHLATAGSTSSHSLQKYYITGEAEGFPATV
Sequence of Glucocorticoid receptor (Homo sapiens) (P04150 whole entry, looked up): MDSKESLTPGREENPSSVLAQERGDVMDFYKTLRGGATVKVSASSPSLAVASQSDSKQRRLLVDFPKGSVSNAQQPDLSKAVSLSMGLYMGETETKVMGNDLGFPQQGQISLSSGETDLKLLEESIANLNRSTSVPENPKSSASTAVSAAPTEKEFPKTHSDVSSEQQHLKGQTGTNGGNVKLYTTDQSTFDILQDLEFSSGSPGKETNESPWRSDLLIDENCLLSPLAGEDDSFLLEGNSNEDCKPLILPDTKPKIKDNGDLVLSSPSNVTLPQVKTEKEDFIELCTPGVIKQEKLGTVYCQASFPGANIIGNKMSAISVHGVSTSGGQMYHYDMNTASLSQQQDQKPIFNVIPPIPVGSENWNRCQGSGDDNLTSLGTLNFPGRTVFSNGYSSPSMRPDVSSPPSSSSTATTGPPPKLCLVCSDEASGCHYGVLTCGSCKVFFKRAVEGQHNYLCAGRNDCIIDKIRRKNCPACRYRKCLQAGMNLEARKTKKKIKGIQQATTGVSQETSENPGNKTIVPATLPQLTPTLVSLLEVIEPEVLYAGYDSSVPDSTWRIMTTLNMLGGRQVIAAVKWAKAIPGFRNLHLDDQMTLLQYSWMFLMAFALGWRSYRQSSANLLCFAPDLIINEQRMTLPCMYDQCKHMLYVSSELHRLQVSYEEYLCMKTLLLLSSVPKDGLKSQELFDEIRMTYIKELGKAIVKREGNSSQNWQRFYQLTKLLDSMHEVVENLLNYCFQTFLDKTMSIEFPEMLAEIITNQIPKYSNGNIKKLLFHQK
Sequence of Peroxisome proliferator-activated receptor gamma (Homo sapiens) (P37231 whole entry, looked up): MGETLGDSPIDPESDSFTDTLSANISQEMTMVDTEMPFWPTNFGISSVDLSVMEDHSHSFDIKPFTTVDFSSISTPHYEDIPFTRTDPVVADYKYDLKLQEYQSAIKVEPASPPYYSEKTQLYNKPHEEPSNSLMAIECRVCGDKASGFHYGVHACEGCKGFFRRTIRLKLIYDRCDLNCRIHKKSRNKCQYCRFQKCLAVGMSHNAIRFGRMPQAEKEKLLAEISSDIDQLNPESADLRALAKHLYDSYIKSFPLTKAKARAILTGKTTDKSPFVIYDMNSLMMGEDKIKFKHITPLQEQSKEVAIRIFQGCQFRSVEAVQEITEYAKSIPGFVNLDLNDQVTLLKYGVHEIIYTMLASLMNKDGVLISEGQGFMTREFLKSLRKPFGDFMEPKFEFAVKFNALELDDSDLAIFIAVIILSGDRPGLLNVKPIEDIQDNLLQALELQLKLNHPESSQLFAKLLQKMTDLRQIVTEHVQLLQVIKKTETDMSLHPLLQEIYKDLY

As to `C=CC[C@]1(O)CC[C@H]2[C@@H]3CCC4=CCCC[C@@H]4[C@H]3CC[C@@]21C`, the Potency entry in [1], in experiment [3], in [5], in experiment [6], in experiment [8] and in experiment [9] was “inactive” each time. Further, the Potency result in experiment [10], in experiment [11], in experiment [12], in experiment [15] and in [16] was “inactive” each time. Moreover, the compound was called inactive in [2] and in [4]. Also, the Potency in experiment [7] was 7.56 µM (active); in experiment [13], 0.952 µM [inconclusive] (active); in experiment [14], 0.376 µM (active).

As for `CNc1ccc(C(=O)CC(O)CCC(C)C2OC(=O)CC(O)CC(=O)CC(O)CC(O)CC(O)CC(O)CC3(O)CC(O)C(C(=O)OC)C(CC(O[C@@H]4O[C@H](C)[C@@H](O)[C@H](N)[C@@H]4O)/C=C/C=C/C=C/C=C/C=C/C=C/C=C/C2C)O3)cc1` (stereo partly drawn), the Potency result in experiment [17], in [1], in experiment [3], in experiment [5], in experiment [6] and in [7] was “inactive” each time. The Potency entry in experiment [8], in [12], in experiment [18], in [13], in experiment [14] and in [16] was “inactive” each time. For the same compound, the Potency entry in experiment [19] is “inactive”.

`COC([CH2][Hg])CNC(=O)c1ccccc1OCC(=O)O` (stereo not drawn): the Potency result in experiment [1], in experiment [3], in experiment [6], in [7], in [18] and in experiment [13] was “inactive” throughout. Further, the Potency result in experiment [14], in experiment [16] and in experiment [19] was “inactive” throughout. Besides, the result in experiment [2] and in experiment [4] was inactive. The Potency in experiment [9] is 1.68 µM (active); in [11] it was 2.98 µM (active).

Regarding `CCCCCCC(=O)O[C@H]1CC[C@H]2[C@@H]3CC[C@H]4CC(=O)C=C(C)[C@]4(C)[C@H]3CC[C@]12C`, the Potency result in [17], in experiment [5], in experiment [6], in experiment [8], in experiment [10] and in [11] was “inactive” in each case. The Potency result in experiment [18], in experiment [20], in experiment [15], in experiment [16] and in experiment [19] was “inactive” in each case. For the same compound, the result in experiment [4] was inactive. Also, the Potency in experiment [13] was 6.74 µM [inconclusive] (active); in experiment [14] it was 2.11 µM (active).

On to `O=C(CCl)c1ccc(Oc2ccc(C(=O)CCl)cc2)cc1`, for which the Potency entry in experiment [17], in [1], in experiment [3], in experiment [5], in experiment [8] and in experiment [12] was “inactive” each time. Besides, the Potency entry in experiment [18], in [20], in experiment [13], in experiment [16] and in experiment [19] was “inactive” throughout. The compound was called inactive in experiment [2] and in [4]. Moreover, the results for the Potency in experiment [9] and in [10] were 26.6 µM (active) and 29.8 µM (active), respectively.

For the compound `CCN(CC)C(=O)N[C@H]1C[C@@H]2c3cccc4[nH]cc(c34)C[C@H]2N(C)C1`, the Potency result in experiment [17], in experiment [1], in [3], in experiment [5], in experiment [12] and in [18] was “inactive” throughout. In [15], the Potency result is “inactive”. In addition, the result in experiment [2] and in experiment [4] was inactive. For the same compound, the Potency was 29.8 µM (active) in [9] and 25.1 µM (active) in [19].

Take `Cc1cccc(C(C)c2cnc[nH]2)c1C` (stereo not drawn): the compound was called inactive in experiment [2] and in [4]. The Potency result in [3], in [5], in experiment [6], in experiment [8], in experiment [12] and in experiment [18] was “inactive” in each case. Further, the Potency result in [20], in experiment [16] and in experiment [19] was “inactive” throughout.

These data come from PubChem BioAssay (Tox21).
